Most compounds without a hit are left out; they make up all but 2.9% or so of the library.
PLC-beta3 inh: human PLC-beta3 inhibitors, primary screen, biochemical, fluorescence; 1-phosphatidylinositol 4,5-bisphosphate phosphodiesterase beta-3 (Homo sapiens), Q01970; Purified PLC-beta3, fluorogenic substrate; inhibition, % at 12.2 µM; actives 0.18% (n = 370,000); AID 720704, 2013; in the data active = inhibition above about 11%;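 also: 0% = median of compound wells on plate and 100% = full blocker control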
Target sequence (Q01970 whole entry, looked up): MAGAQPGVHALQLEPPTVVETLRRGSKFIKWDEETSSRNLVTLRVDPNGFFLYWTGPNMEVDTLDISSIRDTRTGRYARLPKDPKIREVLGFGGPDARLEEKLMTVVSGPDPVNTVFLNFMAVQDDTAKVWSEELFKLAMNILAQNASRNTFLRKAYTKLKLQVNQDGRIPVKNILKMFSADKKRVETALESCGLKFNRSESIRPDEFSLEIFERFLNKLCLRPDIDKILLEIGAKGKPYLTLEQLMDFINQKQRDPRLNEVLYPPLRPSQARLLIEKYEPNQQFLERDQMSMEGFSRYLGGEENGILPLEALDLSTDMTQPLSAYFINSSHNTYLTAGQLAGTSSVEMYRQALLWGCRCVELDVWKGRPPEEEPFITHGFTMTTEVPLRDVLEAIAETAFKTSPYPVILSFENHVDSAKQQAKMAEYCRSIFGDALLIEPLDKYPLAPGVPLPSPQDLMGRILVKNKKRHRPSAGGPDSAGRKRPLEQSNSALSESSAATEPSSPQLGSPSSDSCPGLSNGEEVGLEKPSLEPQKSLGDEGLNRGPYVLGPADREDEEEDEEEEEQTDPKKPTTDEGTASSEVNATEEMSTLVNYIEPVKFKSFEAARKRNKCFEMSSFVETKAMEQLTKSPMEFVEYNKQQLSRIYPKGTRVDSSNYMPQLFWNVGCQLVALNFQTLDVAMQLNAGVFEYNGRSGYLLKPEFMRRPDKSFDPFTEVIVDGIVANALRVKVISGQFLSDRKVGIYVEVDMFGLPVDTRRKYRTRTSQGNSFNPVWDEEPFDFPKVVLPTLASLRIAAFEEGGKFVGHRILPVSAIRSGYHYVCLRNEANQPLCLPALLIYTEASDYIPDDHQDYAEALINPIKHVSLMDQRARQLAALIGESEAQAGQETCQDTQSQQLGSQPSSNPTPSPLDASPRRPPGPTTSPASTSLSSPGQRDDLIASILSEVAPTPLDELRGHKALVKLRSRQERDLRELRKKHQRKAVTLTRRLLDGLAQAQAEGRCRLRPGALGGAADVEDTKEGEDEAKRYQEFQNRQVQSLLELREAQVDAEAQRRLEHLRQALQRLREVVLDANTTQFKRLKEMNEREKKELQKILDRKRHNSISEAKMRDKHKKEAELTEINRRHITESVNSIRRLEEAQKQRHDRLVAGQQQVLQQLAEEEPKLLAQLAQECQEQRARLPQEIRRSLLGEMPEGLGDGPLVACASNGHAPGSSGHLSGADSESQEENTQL
ADAM10 inh: human ADAM10 inhibitors, primary screen, biochemical, QFRET, HTS; actives 0.62% (n = 370,000); inhibition, % at 7 µM; recombinant ADAM10, EDANS/DABCYL FRET peptide cleavage, 3 h; AID 720582, 2013;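 active = inhibition above a per-campaign cutoff equal to the mean of compounds falling between control-based bounds plus 3 SD, cut at about 20% in these data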;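 also: 0% = DMSO wells while the 100% control is not disclosed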
ADAM17 inh: ADAM17 inhibitors, primary screen, biochemical, QFRET; Disintegrin and metalloproteinase domain-containing protein 17 (Homo sapiens), P78536; inhibition, % at 6.95 µM; recombinant ADAM17, EDANS/DABCYL FRET peptide cleavage; AID 720648, 2013; actives 0.83% (n = 370,000);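 active = inhibition above the mean of compounds lying between control limits plus 3 SD, set per campaign, cut at about 8.5% in these data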;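 also: 0% = DMSO-only wells as the low control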
PLC-gamma1 inh: PLC-gamma1 enzyme inhibitors, primary screen, biochemical, fluorescence, purified enzyme; 1-phosphatidylinositol 4,5-bisphosphate phosphodiesterase gamma-1 (Homo sapiens), P19174; fluorogenic substrate; inhibition, % at 12.2 µM; actives 0.84% (n = 370,000); in the data active = inhibition above about 9.5%
KLK7 zymogen act: proKLK7 zymogen activators, primary screen, biochemical, fluorescence intensity. Kallikrein-7 (Homo sapiens), P49862. AID 652039, 2013. activation, % at 7 µM. purified proKLK7, EDANS-DABCYL substrate fluorescence; 100% is mature enzyme control, 0% vehicle. actives 0.9% (n = 370,000);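 active = activation above the mean of all tested compounds plus 3 SD, computed per campaign excluding outliers beyond control limits, cut at about 13% in these data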
KLK7 act conf: proKLK7 zymogen activators, confirmation, biochemical, fluorescence intensity, triplicate | activation, % at 7 µM | AID 686949, 2013 | shares compounds with KLK7 zymogen act | purified proKLK7, EDANS-DABCYL substrate fluorescence; scaled: vehicle 0, mature enzyme 100 | actives 68% (n = 3,200);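 active = activation, as change over the incubation, above the mean of all tested compounds plus 3 SD, cut at about 13% in these data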
EDANS-DABCYL int: EDANS-DABCYL substrate optical interference, artefact control for kallikrein-7 zymogen activator project, biochemical, fluorescence intensity, high throughput. shares compounds with KLK7 zymogen act. no enzyme, 4 h; solvent 0%, active enzyme control 100%. activation, % at 7 µM. actives 80% (n = 3,200);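 active = activation above the all-compound mean plus 3 SD, ignoring values outside control-based bounds, cut at about 4.8% in these data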;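 also: value is the 4 h activation minus the activation read at time zero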
EDANS interf: counter-screen for kallikrein-7 activators: EDANS-DABCYL interference, dose response. actives 20% (n = 250). AID 720493. shares compounds with KLK7 zymogen act. EDANS-DABCYL peptide fluorescence interference, no enzyme. EC50, µM;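 active = compounds that raise the fluorescence signal in this interference counterscreen, with EC50 at or below 10 µM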;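 also: intact quenched peptide substrate alone read at 355 nm excitation and 520 nm emission; signal is fluorescence gain from T0 to T4 after four hours at room temperature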
* hit, by the source's call; i = inactive; . = no result given.

SMILES	PLC-beta3 inh	ADAM10 inh	ADAM17 inh	PLC-gamma1 inh	KLK7 zymogen act	KLK7 act conf	EDANS-DABCYL int	others
O=C(O)CCCNC(=O)CC1S/C(=N/N=C/c2ccccc2O)NC1=O (stereo not drawn)	-159	-48	-15	-155	25*	27*	34*
COc1ccccc1NC(=O)COC(=O)c1[nH]c(=O)[nH]c(=O)c1N	-26	-73	-17	-16	84*	120*	121*
COc1ccc(C2c3[nH]c4ccccc4c3CCN2CCCn2cccn2)c(C)c1C (stereo not drawn)	-350	-227	-81	-307	27*	19*	20*
COc1cc(C(=O)NCc2ccccc2)ccc1OC(F)F	-1	-5	-4	-3	0	.	.
CC(=O)N1C(=O)C2(NCC(C)N2)c2ccccc21 (stereo not drawn)	0	-3	-2	0	0	.	.
O=C1C2C(c3ccccc3)=NN(c3ccccc3)C2C(=O)N1c1ccccc1 (stereo not drawn)	-184	-303	-59	-167	14*	13*	18*
CCOC(=O)C(C)N1c2cccc3cccc(c23)S1(=O)=O (stereo not drawn)	-283	-321	-88	-225	7	.	.
COc1ccc(-c2cc(C(=O)N3CCCC3)c3ccccc3n2)cc1	i	i	i	i	22*	-19	2
O=C(CSc1nc2ccccc2nc1N1CCCCC1)N1CCN(C(c2ccccc2)c2ccc(Cl)cc2)CC1 (stereo not drawn)	0	-5	-2	2	0	.	.
COc1ccc(NC(=S)N(Cc2ccccn2)Cc2ccccc2Cl)cc1	-3	12	-2	3	0	.	.
NC(=O)COC(=O)c1cc(Cl)cc(Cl)c1N	i	i	i	i	-8	.	.
CSCc1ccc(C(=O)N2CCCC(Nc3ccc(F)cc3)C2)o1 (stereo not drawn)	4	10	1	6	0	.	.
COC(=O)[C@H]1C[C@@]2(CC=C(C)C)c3ccccc3N(C(=O)OC(C)(C)C)[C@H]2N1C(=O)OC(C)(C)C	2	12	1	0	.	.	.
CC(=O)N1CCCN(C(=O)Cn2cnc3ccccc3c2=O)CC1	-1	-4	-1	0	0	.	.
COc1ccccc1CCC(=O)Nc1ccc2c(c1)c(=O)n(C)n2C	-481	i	i	-348	27*	16*	17*
O=C(COc1ccc2cc(-c3ccccc3)c(=O)oc2c1)NCC1CCC(C(=O)O)CC1 (stereo not drawn)	i	i	i	i	21*	60*	72*
CCc1nc2c(OCCC3CCCCC3)cccn2c1N(C)C(=O)CC(C)C	-7	-11	-4	-4	0	.	.
CC1(C)CC(=O)C2=C(C1)OC(N)=C(C#N)C2c1ccccc1[N+](=O)[O-] (stereo not drawn)	-168	-142	-56	-144	17*	12	13*
COC(=O)[C@]12C[C@H](CC(=O)NCC34CC5CC(CC(C5)C3)C4)C(=O)N(Cc3ccccc3)C1=C[C@H](C(C)(C)C)O[C@@H]2C	3	6	1	1	0	.	.
COc1ccc2c(c1)[C@@H](NC(=O)c1ccncc1)[C@@H]1Cc3ccccc3[C@H]21	4	-5	-1	2	0	.	.
COc1ccc(S(=O)(=O)Nc2cccc3c2O[C@H](CN(C)Cc2ccc(Cl)c(Cl)c2)[C@@H](C)CN([C@H](C)CO)C3=O)cc1	2	20	7	3	0	.	.

Screens (PubChem)
